Source: PubChem (National Center for Advancing Translational Sciences (NCATS))
Most compounds without a hit are left out; they make up all but 4.6% or so of the library.
TRHR ag – TRH receptor (human) agonism. activation, % at 2 µM. 0.18% of 360,000 active. TRHR cells, calcium flux fluo-8, FDSS agonist mode; further: 0% is about no effect
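Agonist-mode FDSS calcium read (Ex 480/Em 530, 1 s cycles) in 1536-well TRHR cells with fluo-8 dye, after 10-cycle baseline and 23 nL compound addition; TRH at EC20 (10 nM final) added afterwards for the enhancer phase.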
TRHR enhancer – TRH receptor (human) allosteric enhancement. P34981. TRHR cells, fluo-8 calcium fluorescence, EC20 TRH enhancement. enhancement, % at 2 µM. 0.66% of 360,000 active. AID 493056; in the data active means enhancement above about 30%; further: 0% is about no effect
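TRHR-expressing cells loaded with fluo-8 calcium dye were read kinetically (ex 480/em 530) during compound addition, then stimulated with an EC20 of TRH (10 nM final). Enhancement of the Gq-mediated intracellular calcium response was scored.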
D1 PAM – potentiators of human D1 dopamine receptor | HEK293 TREx D1 cells, calcium flux, dopamine EC20 potentiation | potentiation, % at 10 µM | 0.036% of 360,000 active | AID 504651; in the data active means potentiation above about 30%; further: 0% is about no effect
Target sequence (P21728 whole entry, looked up): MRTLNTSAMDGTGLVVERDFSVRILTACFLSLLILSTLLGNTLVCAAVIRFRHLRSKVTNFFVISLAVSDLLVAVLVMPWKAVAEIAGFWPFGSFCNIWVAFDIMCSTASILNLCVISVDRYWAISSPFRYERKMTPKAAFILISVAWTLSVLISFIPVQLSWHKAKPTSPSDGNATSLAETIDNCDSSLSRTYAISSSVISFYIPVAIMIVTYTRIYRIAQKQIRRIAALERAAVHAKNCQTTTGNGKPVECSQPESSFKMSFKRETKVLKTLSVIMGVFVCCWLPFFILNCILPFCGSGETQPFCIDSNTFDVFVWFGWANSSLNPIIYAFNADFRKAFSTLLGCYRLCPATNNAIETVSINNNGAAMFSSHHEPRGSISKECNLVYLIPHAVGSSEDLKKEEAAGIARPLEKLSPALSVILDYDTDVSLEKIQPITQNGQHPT
D1 agonist – human D1 receptor agonism. HEK293 T-REx D1 cells, calcium flux, agonist mode. AID 504660. P21728. activation, % at 2 µM. 1% of 360,000 active; further: 0% is about no effect
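Agonism was scored from calcium flux recorded over 180 s (1 read/s) after pintool compound addition, following a 10-cycle baseline. Cells were inducible force-coupled HEK293 TREx D1, plated overnight at 30 C and loaded with no-wash calcium dye.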
D1 antagonist – blocks dopamine activation of the human D1 receptor. HEK293 TREx D1 cells, calcium flux, dopamine EC80; hits give low values. activity change, negative = inhibition, % at 10 µM. AID 504652. 3.2% of 360,000 active; in the data active means activity change below about -30%; further: on the % scale 0 is the no-effect control and ±100 the full control effect
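HEK293 T-REx cells expressing inducible, force-coupled D1 receptor; no-wash Ca dye, 30–90 min RT. Cmpd → 180 s read at 1 Hz → EC80 DA → 180 s read.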
Starred values were filed as active, the others as inactive; nt = no result given; ! = a repeat was not active. Unless noted, no stated cut-off is given here; in the data, active means activation above about 30%; inactive means the rest.

SMILES | TRHR ag | TRHR enhancer | D1 PAM | D1 agonist | D1 antagonist
CCOC(=O)Cc1ccc(NC(=O)N(Cc2ccc(OC)cc2)C2CCN(C(C)=O)CC2)cc1 | 0 | 7 | 6 | -2 | -6
COc1cccc(C(=O)Nc2c3c(nn2-c2ccc(Cl)cc2)CS(=O)(=O)C3)c1 | -1 | 4 | 0 | -3 | -33*
Cc1oc2ncn(CC(C)C)c(=O)c2c1C(=O)NCCCN(C)Cc1ccccc1 | -1 | 9 | -7 | 1 | 0
O=C(C/C=N\OCc1ccc([N+](=O)[O-])cc1)Nc1ccc(Cl)cc1 | 0 | -5 | -7 | 19 | -30*
CCn1c(C)nc2cc(C(=O)OC(C(F)(F)C(F)F)C(F)(F)C(F)F)ccc21 | -1 | 8 | -3 | 17 | -37*
COc1ccccc1CNS(=O)(=O)c1cc2c3c(c1)CCN3C(=O)CC2 | 0 | 30*! | -6 | 11 | -11
COc1ccc(-n2nnc(-c3nsc(NC(=O)c4cccc(C)c4)n3)c2C)cc1OC | 0 | 4 | -3 | 2 | 13
COc1ccc(Nc2nc(-c3ccccc3)nc3ccccc23)c(OC)c1 | 0 | -5 | -5 | 3 | 10
O=C(Cn1cnc2ccccc2c1=O)N1CCN(c2ccccc2)CC1 | 0 | 2 | -7 | 1 | -36*
CN(C)c1c2ccccc2nc2c(F)c(F)c(F)c(F)c12 | 0 | -5 | 2 | 2 | 3
Cc1ccc(CNc2c(C=O)c(=O)[nH]c3ccccc23)cc1 | 0 | 11 | -2 | 6 | -51*
O=C(C1CCC(=O)N(C2CC2)C1)N1CCC(Oc2cccc(F)c2)CC1 (stereo unspecified) | 1 | 3 | -6 | -1 | -37*
O=C(Nc1ccc(Br)cc1)c1ccco1 | -1 | 0 | -9 | -3 | -42*
CC1=C(C(=O)Nc2ccccc2)C(c2ccccc2C)n2nc(SCC(=O)c3ccc(C)cc3)nc2N1 (stereo unspecified) | 0 | -2 | -1 | 3 | 2
CC(Oc1cccc(Cl)c1)C(=O)Nc1ccc(S(=O)(=O)NC2=NCCCCC2)cc1 (stereo unspecified) | 1 | 7 | 2 | 17 | 3
Cc1ccc(OCC(=O)Nc2nnc(S(=O)(=O)N3c4ccccc4CC3C)s2)cc1 (stereo unspecified) | 0 | -7 | 4 | -1 | 3
COc1ccc2c(CNCc3ccc(Cl)cc3)c(C(=O)O)n(Cc3ccccc3C)c2c1 | 0 | 0 | 6 | -1 | 11
COc1ccc(-c2cc(C(F)F)n3ncc(C(=O)Nc4cc(C)on4)c3n2)cc1 | 1 | 9 | -3 | 12 | -38*
Cc1cc(C)c(NC(=O)c2nc3ccccc3nc2N2CCCCC2)c(C)c1 | 0 | 2 | 6 | 16 | 18
COc1ccc(S(=O)(=O)Nc2ccc3c(c2)CCC3)cc1 | -1 | -4 | -4 | 5 | -7
CN(Cc1ccco1)c1ncnc2ccc(-c3ccccc3Cl)cc12 | 0 | 9 | -10 | 18 | -40*!
CNC(=O)C1CC(=O)N/C(=N/N=C(\C)c2cccs2)S1 (stereo unspecified) | 0 | -1 | 0 | 0 | -32*
Fc1ccc(C2CC(c3ccco3)=NN2c2ccccc2)cc1 (stereo unspecified) | 0 | 10 | 5 | 4 | 7
CCOC(=O)N1CCC(NC(=O)CS(=O)Cc2nc(-c3ccc(C)cc3)oc2C)CC1 (stereo unspecified) | 2 | -10 | -2 | -1 | -35*
Cn1c(=O)oc2cc(S(=O)(=O)N3CCCC(C(=O)N4CCN(c5ccc(Cl)cc5)CC4)C3)ccc21 (stereo unspecified) | -1 | -2 | -3 | 9 | -34*
SMILES | TRHR ag | TRHR enhancer | D1 PAM | D1 agonist | D1 antagonist
O=C(NCCS(=O)(=O)N1CCCCC1)c1ccc2c(c1)OCO2 | 0 | -2 | -3 | 0 | -16
Cc1ccccc1-n1nc(CO)c(C(=O)NCc2cccnc2)n1 | 0 | -1 | -1 | -1 | -22
CC(C)CCNC(=O)c1ccc2c(c1)NC(=O)C(CS(=O)(=O)Cc1ccc(F)cc1)N2 (stereo unspecified) | 1 | 3 | -10 | 2 | -6
Cc1ccc(Nc2nnc(-c3ccc(C)c(S(=O)(=O)N4CCOCC4)c3)c3ccccc23)c(C)c1 | -1 | 9 | -3 | -1 | -45*
O=C(N/N=C/c1ccc([N+](=O)[O-])o1)c1ccc(NS(=O)(=O)c2cccs2)cc1 | -1 | 6 | -3 | 1 | -89*
O=C(NCCCc1nc2ccccc2n1Cc1ccccc1F)c1ccco1 | -1 | -1 | 3 | -3 | -16
CC(C)Sc1nnc(NC(=O)c2ccc3c(c2)OCO3)s1 | 0 | 0 | 5 | 3 | 6
Cc1nc2ccccc2n1CCOc1ccc(F)cc1 | 0 | 9 | -16 | 7 | -30
N#Cc1c(-c2ccccc2)cc(C2CC2)nc1N | -1 | 5 | -8 | 31* | -12
N#CC1=C2SCN(C3CCCCC3)CN2C(=O)CC1c1c(F)cccc1Cl (stereo unspecified) | 1 | 7 | 2 | 2 | 4
O=C(Nc1ccccc1F)C(Cc1ccccc1)N1Cc2ccccc2C1=O (stereo unspecified) | 0 | 12 | -1 | 0 | 7
Cc1cccc2cc(C#N)c(SCC(=O)NCc3cccs3)nc12 | 1 | 2 | -2 | 4 | 9
Cc1ccc(NC(=O)c2nc(-c3ccncc3)no2)c(Cl)c1 | 0 | 3 | -4 | 12 | -47*
O=C(O)CCc1ccc(-c2ccc(F)cc2)n1NC(=O)c1ccco1 | 1 | 5 | -4 | 1 | -88*
CC(=NCCc1c(C)[nH]c2ccc(OCc3ccccc3)cc12)C1=C(O)CC(c2ccccc2)CC1=O (stereo unspecified) | 1 | 2 | 2 | 9 | -31*
O=C(NCc1ccccc1Cl)c1cc2c(s1)-c1ccccc1SC2 | 1 | -5 | -3 | 4 | -17
CCOc1ccc(C(=O)CCC(=O)Nc2ccc(C)c(S(=O)(=O)N3CCCCC3)c2)cc1 | -1 | 14 | -3 | 3 | 2
COc1cc(OC)c2c(C)c(CC(=O)N3CCCCC3)c(=O)oc2c1 | 0 | 35* | -1 | 3 | 2
Cc1cc(NC(=O)c2c(-c3c(F)cccc3Cl)noc2C)no1 | 0 | -1 | -1 | 11 | -3
CCOc1ccc(N2C(=O)c3ccccc3C2=O)cc1 | 0 | 2 | -5 | 0 | -18
COc1ccccc1C(=O)Nc1ccc(S(=O)(=O)Nc2nccs2)cc1 | 1 | 1 | nt | 4 | -31*
Cc1cccc(C)c1NC(=O)CCS(=O)(=O)c1ccc2c(c1)n(C)c(=O)c(=O)n2C | 1 | -6 | -5 | 3 | -36*
O=C(NCc1ccc(F)cc1)c1nnc(Cc2cccc(F)c2)o1 | 2 | 0 | 1 | 23 | 16
Cc1cccc(NC(=S)N2CCN(c3cc(C)ccc3C)CC2)c1 | 0 | -4 | -9 | 5 | -35*
Cn1cccc1C(=O)NNC(=O)COc1ccccc1F | 0 | -3 | -7 | 0 | -47*
